From PubChem BioAssay AID624260 (Broad Institute, 2012) come the findings set out here.

Structures are written as SMILES. The whole screen tested about 44,000 compounds, of which about 30 (0.07%) were called active. Roughly 1% stayed inconclusive and do not appear here. No stated cut-off is given here; in the data, active means inhibition above about 54% (passing the limit was not always enough); inconclusive means no clear call, values can overlap the other calls. Only a selection was taken, and actives are over-represented in it overall.

Sequence of Histone-lysine N-methyltransferase NSD2 (Homo sapiens) (O96028 whole entry, looked up): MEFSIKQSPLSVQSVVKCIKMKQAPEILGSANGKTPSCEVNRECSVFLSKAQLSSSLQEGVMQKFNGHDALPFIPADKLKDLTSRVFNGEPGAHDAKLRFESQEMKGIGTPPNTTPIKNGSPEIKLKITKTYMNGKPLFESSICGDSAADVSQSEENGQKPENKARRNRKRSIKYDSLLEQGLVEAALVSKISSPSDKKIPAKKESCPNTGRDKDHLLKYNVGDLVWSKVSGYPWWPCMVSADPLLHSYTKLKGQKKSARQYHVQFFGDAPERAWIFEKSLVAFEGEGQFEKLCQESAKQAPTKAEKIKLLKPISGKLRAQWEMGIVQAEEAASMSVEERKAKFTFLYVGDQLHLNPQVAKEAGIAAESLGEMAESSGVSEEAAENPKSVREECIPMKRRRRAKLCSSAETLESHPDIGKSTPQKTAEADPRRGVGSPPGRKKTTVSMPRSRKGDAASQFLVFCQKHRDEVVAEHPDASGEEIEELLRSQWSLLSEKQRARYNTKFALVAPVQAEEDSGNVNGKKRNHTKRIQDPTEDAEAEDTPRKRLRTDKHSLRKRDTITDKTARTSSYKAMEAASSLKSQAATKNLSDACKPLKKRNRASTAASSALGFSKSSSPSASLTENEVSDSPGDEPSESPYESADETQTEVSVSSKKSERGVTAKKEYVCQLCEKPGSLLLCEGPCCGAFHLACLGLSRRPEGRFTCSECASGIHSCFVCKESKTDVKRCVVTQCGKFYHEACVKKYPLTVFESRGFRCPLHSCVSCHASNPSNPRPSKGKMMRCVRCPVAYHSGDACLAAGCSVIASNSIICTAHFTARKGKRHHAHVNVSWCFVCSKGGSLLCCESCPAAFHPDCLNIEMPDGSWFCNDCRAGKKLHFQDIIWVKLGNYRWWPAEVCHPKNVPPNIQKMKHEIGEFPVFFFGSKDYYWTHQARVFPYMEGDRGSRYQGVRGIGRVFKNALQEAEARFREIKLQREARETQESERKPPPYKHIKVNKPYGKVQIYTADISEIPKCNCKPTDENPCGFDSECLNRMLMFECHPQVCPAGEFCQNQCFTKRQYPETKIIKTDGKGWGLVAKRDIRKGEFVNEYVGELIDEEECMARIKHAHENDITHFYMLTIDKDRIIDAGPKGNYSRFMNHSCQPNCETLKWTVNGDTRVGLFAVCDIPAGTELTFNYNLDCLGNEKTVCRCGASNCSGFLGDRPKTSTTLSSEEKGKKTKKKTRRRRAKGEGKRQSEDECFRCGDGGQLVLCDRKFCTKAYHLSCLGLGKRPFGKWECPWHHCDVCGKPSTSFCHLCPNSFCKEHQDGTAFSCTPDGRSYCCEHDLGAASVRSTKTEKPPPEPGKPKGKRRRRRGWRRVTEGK

The experiment concerns the target Histone-lysine N-methyltransferase NSD2 (Homo sapiens) (UniProt O96028). As to the kind of experiment: inhibitors of human NSD2, primary screen, biochemical, plate reader, single point (AID 624260).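 Further: inhibitors reduce the monomethyl H3K36 fluorescence signal.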 Conditions: NSD2-SET H3K36me1 DELFIA fluorescence, at 12.5 µM, stronger effect = higher value.
For orientation: inhibition means the change of the read-out against control, counted positive when it falls. As for `COc1ccc(S(=O)(=O)Nc2ccc3c(c2)C(=O)N([C@@H](C)CO)C[C@H](C)[C@H](CN(C)Cc2ccc4c(c2)OCO4)OCCCC[C@H](C)O3)cc1`, the inhibition was 2.05% (inactive).
`Cc1ccc(-c2cnc3c(c2)C(=O)N([C@H](C)CO)C[C@H](C)[C@@H](CN(C)S(C)(=O)=O)O3)cc1`: the inhibition was 4.66% (inactive).
Consider `COc1ccc(NC(=O)N(C)C[C@H]2Oc3cc(C#CCN(C)C)ccc3S(=O)(=O)N([C@@H](C)CO)C[C@@H]2C)cc1`, for which the inhibition is 5.29% (inactive).
On to `CC(=O)N(C)C[C@@H]1Oc2ncc(-c3ccccc3F)cc2C(=O)N([C@H](C)CO)C[C@@H]1C`, for which the inhibition is -4.17% (inactive).
On to `CC(/C=C/C(=O)NO)=C\c1ccccc1OCc1ccc(COc2ccc3ccncc3c2)cc1`, for which the inhibition is -5.12% (inactive).
With `C[C@@H]1CN([C@H](C)CO)S(=O)(=O)c2ccc(C#CC(C)(C)O)cc2O[C@@H]1CN(C)Cc1ccccc1`, the inhibition is -5.05% (inactive).
On to `COc1ccc(S(=O)(=O)N[C@@H]2C=C[C@@H](CC(=O)N3CCc4ccccc4C3)O[C@@H]2CO)cc1`, for which the inhibition was 3.25% (inactive).
With `C[C@@H]1CN([C@H](C)CO)C(=O)c2cc(NS(=O)(=O)c3ccccc3)ccc2O[C@@H](C)CCCCO[C@H]1CN(C)S(=O)(=O)c1ccc(Cl)cc1` the figure was -1.56% (inactive); with `COCC(=O)Nc1ccc2c(c1)[C@H]1C[C@H](CC(=O)NCc3ccccn3)O[C@H](CO)[C@H]1O2`, 2.78% (inactive).
Regarding `C[C@H](CO)N1C[C@H](C)[C@H](CN(C)C(=O)Nc2ccc3c(c2)OCO3)Oc2cc(C#Cc3ccncc3)ccc2S1(=O)=O`, the inhibition is 2.61% (inactive).
Turning to `COc1ccc(S(=O)(=O)Nc2ccc3c(c2)C(=O)N([C@@H](C)CO)C[C@H](C)[C@@H](CN(C)S(=O)(=O)c2ccc(C)cc2)OCCCC[C@@H](C)O3)cc1`, the inhibition is -8.56% (inactive).
As to `COc1ccc(NC(=O)N(C)C[C@@H]2Oc3ccc(NC(=O)Cc4cn(C)c5ccccc45)cc3CC(=O)N([C@@H](C)CO)C[C@H]2C)cc1`, the inhibition is -6.14% (inactive).
With `COc1ccc(NC(=O)N(C)C[C@H]2Oc3ncc(C#C[C@@H](C)O)cc3C(=O)N([C@H](C)CO)C[C@H]2C)cc1` the figure was -13% (inactive); with `C[C@@H]1CN([C@@H](C)CO)C(=O)c2cc(C#CC3CCCCC3)cnc2O[C@H]1CN(C)C(=O)Cc1ccccn1`, -1.35% (inactive).
Regarding `Cc1noc(C)c1NC(=O)N(C)C[C@@H]1Oc2ccc(NC(=O)Nc3cccc4ccccc34)cc2CC(=O)N([C@@H](C)CO)C[C@H]1C`, the inhibition was -4.68% (inactive).
Turning to `C[C@@H]1CN([C@@H](C)CO)C(=O)c2cc(-c3cccc(F)c3)cnc2O[C@@H]1CN(C)Cc1ccccc1`, the inhibition is -9.63% (inactive).
On to `CN(C)C(=O)C[C@H]1C[C@H]2c3cc(NC(=O)Nc4ccccc4F)ccc3O[C@H]2[C@@H](CO)O1`, for which the inhibition was 2.09% (inactive).
With `Cc1noc(C)c1NC(=O)N(C)C[C@@H]1OCCCC[C@H](C)Oc2ccc(NC(=O)C3CCCCC3)cc2C(=O)N([C@H](C)CO)C[C@@H]1C` the figure was 3.93% (inactive); with `CC(=O)N(C)C[C@@H]1Oc2cc(-c3cccnc3)ccc2S(=O)(=O)N([C@@H](C)CO)C[C@H]1C`, -5.41% (inactive); with `CC(=O)N(C)C[C@H]1Oc2ncc(C#Cc3ccc(F)cc3)cc2C(=O)N([C@H](C)CO)C[C@@H]1C`, 3.93% (inactive).
With `CCC(=O)N(C)C[C@H]1Oc2cc(-c3ccc(C)cc3)ccc2S(=O)(=O)N([C@@H](C)CO)C[C@H]1C`, the inhibition is -0.743% (inactive).
For the molecule `C[C@H](CO)N1C[C@H](C)[C@@H](CN(C)C(=O)Nc2ccccc2)Oc2ncc(C3=CCCC3)cc2C1=O`, the inhibition was -0.747% (inactive).
With `C[C@@H]1CN([C@@H](C)CO)C(=O)c2cc(-c3ccncc3)cnc2O[C@@H]1CN(C)C(=O)C1CCCCC1` the figure was 1.45% (inactive); with `C[C@@H]1CN([C@H](C)CO)S(=O)(=O)c2ccc(C#C[C@@H](C)O)cc2O[C@H]1CN(C)C(=O)C1CCCCC1`, -2.77% (inactive); with `O=C(C[C@H]1C[C@H]2c3cc(NC(=O)Nc4ccc(F)cc4)ccc3O[C@H]2[C@@H](CO)O1)NCC1CC1`, 2.39% (inactive).
With `C[C@@H]1CN([C@@H](C)CO)S(=O)(=O)c2ccc(C#C[C@@H](C)O)cc2O[C@@H]1CN(C)CC1CC1` the figure was 4.62% (inactive); with `CCC(=O)N(C)C[C@@H]1Oc2ncc(C3=CCCC3)cc2C(=O)N([C@H](C)CO)C[C@@H]1C`, -1.76% (inactive).
Regarding `C[C@H]1CN([C@@H](C)CO)C(=O)c2cc(-c3ccncc3)cnc2O[C@H]1CN(C)C(=O)c1cccc(F)c1`, the inhibition is -1.28% (inactive).
In the case of `C/C=C/c1cnc2c(c1)C(=O)N([C@@H](C)CO)C[C@@H](C)[C@H](CN(C)C(=O)c1cnccn1)O2`, the inhibition is 0.45% (inactive).
As for `C[C@@H]1CN([C@H](C)CO)C(=O)c2cc(NC(=O)C3CCCCC3)ccc2O[C@@H](C)CCCCO[C@H]1CN(C)S(C)(=O)=O`, the inhibition was -14.3% (inactive).
As for `Cc1noc(C)c1NC(=O)Nc1ccc2c(c1)CC(=O)N([C@@H](C)CO)C[C@@H](C)[C@H](CN(C)Cc1ccc(Oc3ccccc3)cc1)O2`, the inhibition was -7.73% (inactive).
Take `C[C@H](CO)N1C[C@H](C)[C@H](CN(C)Cc2ccccc2)OCCCC[C@H](C)Oc2ccc(NC(=O)c3ccccc3)cc2C1=O`: the inhibition is 8.82% (inactive).
`C[C@H]1CN([C@@H](C)CO)C(=O)Cc2cc(NC(=O)Nc3cccc4ccccc34)ccc2O[C@@H]1CN(C)C`: the inhibition was 1.05% (inactive).
`COc1cccc(CNC(=O)C[C@H]2CC[C@@H](NC(=O)C3CCC3)[C@@H](CO)O2)c1`: the inhibition was 2.46% (inactive).
To `CC(=O)N(C)C[C@H]1Oc2cc(C#CCN(C)C)ccc2S(=O)(=O)N([C@H](C)CO)C[C@H]1C` belongs -0.922% (inactive).
To `COc1ccc(NC(=O)Nc2ccc3c(c2)C(=O)N([C@H](C)CO)C[C@@H](C)[C@H](CN(C)C(=O)Cc2ccccc2)OCCCC[C@H](C)O3)cc1` belongs -2.17% (inactive); to `CCCNC(=O)C[C@H]1C[C@@H]2c3cc(NC(=O)COC)ccc3O[C@@H]2[C@@H](CO)O1`, 3.25% (inactive); to `COC(=O)C[C@H]1C=C[C@H](NC(=O)Nc2ccc(C(F)(F)F)cc2)[C@@H](CO)O1`, -4.85% (inactive).
